Test results reported in PubChem BioAssay AID2284139 (EPA ToxCast).
Activity calls are given as the source filed them. Rule for the calls: active = hit-call score of the fitted dose curve at least 0.9, where 1 is the maximum; inactive = score below 0.9.

Molecular target: human ZAP70 Tyrosine Kinase, ZAP70 (gene 7535) (UniProt P43403)
Test: ERF_FR_ENZ_hZAP70: Eurofins (ERF) Enzymatic Radiometric [Km ATP] KinaseProfiler LeadHunter Assay for human ZAP70 Tyrosine Kinase
Description: ERF_FR_ENZ_hZAP70 is a biochemical, single-readout assay that uses extracted gene-proteins in a cell-free assay. Measurements were taken 0.25 hour after chemical dosing in a 96-well plate. See ZAP70 Human TK Kinase Enzymatic HTRF Assay [Km ATP], Cerep.ERF_FR_ENZ_hZAP70 is an assay component calculated from the ERF_FR_ENZ_hZAP70 assay. It is designed to measure enzyme activity using a type of enzyme reporter as detected by fluorescence intensity with HTRF technology.Data from the assay component ERF_FR_ENZ_hZAP70 was analyzed at the assay endpoint, ERF_FR_ENZ_hZAP70, in the positive analysis fitting direction relative to DMSO as the negative control and baseline of activity. Using a type of enzyme reporter, loss-of-signal activity can be used to understand changes in enzymatic activity as they relate to gene ZAP70. To generalize the intended target to other relatable targets, this assay endpoint is annotated to the kinase intended target family, where the subfamily is protein tyrosine kinase.
ZAP-70 (h) is incubated with 50 mM Tris pH 7.5, 0.1 mM EGTA, 0.1 mM Na3VO4, 0.1% […], 0.1 mg/mL poly(Glu, Tyr) 4:1, 10 mM MnCl2, 10 mM MgAcetate and [gamma-33P]-ATP (specific activity and concentration as required). The reaction is initiated by the addition of the Mg/ATP mix. […]

Sequence of human ZAP70 Tyrosine Kinase, ZAP70 (gene 7535) (P43403 whole entry, looked up): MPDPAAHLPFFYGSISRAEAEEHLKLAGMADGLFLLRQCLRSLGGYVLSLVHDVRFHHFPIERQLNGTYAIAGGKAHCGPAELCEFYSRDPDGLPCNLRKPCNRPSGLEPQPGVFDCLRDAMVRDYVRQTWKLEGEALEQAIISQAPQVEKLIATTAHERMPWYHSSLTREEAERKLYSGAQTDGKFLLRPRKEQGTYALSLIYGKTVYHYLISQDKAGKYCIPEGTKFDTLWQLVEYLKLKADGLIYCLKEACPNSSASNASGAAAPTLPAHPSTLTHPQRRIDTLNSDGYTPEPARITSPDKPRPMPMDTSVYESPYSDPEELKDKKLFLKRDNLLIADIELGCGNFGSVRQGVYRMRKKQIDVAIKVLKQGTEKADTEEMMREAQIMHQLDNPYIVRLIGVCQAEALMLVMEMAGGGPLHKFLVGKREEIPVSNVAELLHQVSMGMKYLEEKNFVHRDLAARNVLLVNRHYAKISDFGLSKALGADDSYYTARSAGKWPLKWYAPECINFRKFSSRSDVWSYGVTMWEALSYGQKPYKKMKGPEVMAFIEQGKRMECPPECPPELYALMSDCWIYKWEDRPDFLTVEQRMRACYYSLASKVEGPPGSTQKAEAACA

`O=C(/C=C/c1ccc(O)cc1)CC(=O)/C=C/c1ccc(O)cc1` was tested. Which outcome did it give?
The outcome was “inactive”.
